# Rows were chosen to be rich in hits. Some 3.5% of all compounds tested hit in one or more screens of this group.
# FAK inh – FAK kinase inhibitors, primary screen, biochemical; Focal adhesion kinase 1 (Homo sapiens), Q05397; biochemical FAK kinase activity assay; inhibition, %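 (tested at 7 µM)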; hit rate 0.84% among 97,000; AID 727, 2007; in the data active = inhibition above about 19%;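 also: 0% = DMSO and 100% = reference compound high control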
# ERa coact pot – enhancers of ERα–SRC-1 coactivator binding, primary screen, biochemical, TR-FRET, ERα LBD, low estradiol; Estrogen receptor (Homo sapiens), P03372; TR-FRET ERalpha-LBD/SRC-Cy5 coactivator binding, 2 h; 100 = basal binding, no effect; coactivator binding (% of control), % at 25.6 µM; hit rate 1.3% among 86,000; in the data active = activity above about 200%;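 also: binding measured in presence of low estradiol as agonist stimulus; 0% = peptide alone without receptor and 100% = receptor with peptide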
# ERa SRC1 inh – ERα–SRC-1 coactivator interaction inhibitors, primary screen, biochemical, TR-FRET, ERα LBD, estradiol-bound; inhibition, % at 25.6 µM; TR-FRET ER-alpha LBD / SRC-1 peptide; Estrogen receptor (Homo sapiens), P03372; hit rate 1.7% among 86,000; AID 629, 2007; in the data active = inhibition above about 50%;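 also: 0% = receptor plus peptide control and 100% = peptide only without receptor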
# CD11b adhes inh – inhibitors of CD11b/CD18 adhesion to fibrinogen, primary screen, K562 cells, luminescence | inhibition, % at 10 µM | hit rate 0.54% among 93,000 | ATPlite luminescence; Mn2+ added to activate the integrin;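 active = primary inhibition of 50% or more at 10 µM, then 40% or more on retest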
# CD11b adhes enh – enhancers of CD11b/CD18 adhesion to fibrinogen, primary screen, K562 cells, luminescence; activation, % at 10 µM; ATPlite luminescence; Integrin beta-2 (Homo sapiens) + Integrin alpha-M (Homo sapiens), P05107+P11215; AID 1499, 2009; hit rate 0.07% among 93,000;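 active = 10 µM primary screen giving 50% or more activity, confirmed by 40% or more on retest at that dose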
# ERb coact inh – inhibitors of ERβ-SRC1 coactivator interaction, primary screen, biochemical, TR-FRET, ERβ LBD, SRC-1 peptide; TR-FRET ER-beta LBD / SRC1-Cy5 peptide binding; receptor agonist-loaded with 1 µM estradiol; inhibition, % at 25.6 µM; hit rate 1.3% among 86,000; Estrogen receptor beta (Homo sapiens), Q92731;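 active = compounds whose percent inhibition of the receptor-coactivator binding signal exceeds about 50% in the single-dose screen, limit read from the data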;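 also: 0% = receptor plus peptide wells without compound and 100% = peptide-only wells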
# * = called active by the depositor; / = no result shown; [ ] = remark or other dose.
SMILES,FAK inh,ERa coact pot,ERa SRC1 inh,CD11b adhes inh,CD11b adhes enh,ERb coact inh
CCC(=O)Nc1nc(CC(=O)Nc2ccccc2)cs1,-1,122,2,3,-3,7
CCn1c(=N)c(C(=O)NCc2cccnc2)cc2c(=O)n3cccc(C)c3nc21,/,116,3,0,5,1
COc1ccc(-c2nn(C)c(=O)c3ccccc23)cc1NC(=O)COc1ccc(C)cc1,-4,487*[fluorescence artefact?],11,/,/,16
N#Cc1c2n(c3c(=O)n(Cc4ccccc4Cl)cnc13)CCCCC2,1,116,-2,8,-1,-5
O=C(Nc1cccc(-c2nnc(-c3ccccc3)o2)c1)C1CCCCC1,0,208*[fluorescence artefact?],8,/,/,9
COC(=O)c1c(C)[nH]c(C(=O)COC(=O)Cc2ccc3c(c2)OCCO3)c1C,0,260*[fluorescence artefact?],-1,0,-1,0
Cc1cc(C)c(S(=O)(=O)c2c(C)cccc2C)c(OCC(C)C)n1,-6,/,/,19,0,/
O=C(Oc1cc2oc(=O)c3c(c2cc1Cl)CCCC3)c1cccs1,/,/,/,53*,-1,/
Cc1ccc(OCC(=O)OCC(=O)Nc2sccc2C(N)=O)cc1C,/,/,/,37,-1,/
CC(C)CC(C(=O)OCC(=O)Nc1ncc(Cl)cc1Cl)N1C(=O)c2ccccc2C1=O (stereo not given),1,107,11,/,/,28
COc1ccc(NC(C)=O)cc1NC(=O)CN1CCN(S(=O)(=O)c2ccc(C(C)C)cc2)CC1,-2,249*[fluorescence artefact?],-4,/,/,46
O=C(NC1CCCC1)c1cc(-c2cccs2)on1,-3,95,6,-3,1,40
Cc1occc1C(=O)NCCCc1ccccc1,-4,103,4,2,-4,58*
N/C(=N\c1nc2ccccc2o1)NC(=O)c1ccc(F)cc1,-2,/,/,-5,23,/
Cc1cc(C)n(-c2cc(N3CCN(S(=O)(=O)c4ccc(Cl)cc4)CC3)ccc2[N+](=O)[O-])n1,/,/,/,-2,-1,/
O=C(NC1CCCCC1)c1sc(=S)n2c1[nH]c(=O)c1ccccc12,-18,47,2,105*,-10,14
Cc1ccc(-c2csc3nnc(SCc4csc(C)n4)n23)cc1,-3,365*[fluorescence artefact?],1,9,0,0
NC(=O)c1ccsc1NC(=O)COC(=O)C1CCCN1C(=O)c1cccs1 (stereo not given),2,44,53*[fluorescence artefact?],19,-1,68*[fluorescence artefact?]
Cc1sc2ncnc(Sc3nnnn3-c3ccccc3)c2c1C,9,202*[fluorescence artefact?],18,0,-5,9
O=C(CSc1n[nH]c(-c2ccc(S(=O)(=O)N3CCCCC3)cc2)n1)Nc1nccs1,-2,136,50*,3,-1,21
CCc1ccc2[nH]c(=O)c(CN(Cc3ccc4c(c3)OCO4)C(=O)c3ccco3)cc2c1,0,74,74*,/,/,41
COCCN1C(=O)c2oc3ccccc3c(=O)c2C1c1cccc(O)c1 (stereo not given),3,113,-9,-10,3,-12
Cc1nn(C)c(C)c1NC(=O)CSc1nc(Cc2ccccc2)nc2c1cnn2-c1ccccc1,2,141,82*[fluorescence artefact?],/,/,56*[fluorescence artefact?]
CCOC(=O)CSc1nc2cc(OC)ccc2cc1C#N,1,347*[fluorescence artefact?],13,5,-1,38
COCCNC(=O)C1CC(=O)N(c2ccc(F)c(Cl)c2)C1 (stereo not given),0,105,-4,/,/,4
SMILES,FAK inh,ERa coact pot,ERa SRC1 inh,CD11b adhes inh,CD11b adhes enh,ERb coact inh
CCCNS(=O)(=O)c1ccc(NC(=O)Cc2cccs2)cc1,0,111,-6,/,/,-1
CN(CC(=O)NC(=O)NCc1ccco1)Cc1nc2ccccc2c(=O)[nH]1,/,71,61*,0,8,43
Cc1ccccc1C(=O)Nc1ccccc1,-3,114,-1,-1,-1,-1
C=C1c2ccc(C)cc2NC(=O)N1c1ccccc1,-1,77,-6,-9,-4,6
O=C(Nc1cnn(Cc2ccc(Cl)cc2Cl)c1)c1cc(-c2cccs2)on1,1,157,51*[fluorescence artefact?],/,/,23
O=C(NCCc1ccccc1)c1cc2ncc(Br)cn2n1,11,41,77*[fluorescence artefact?],-12,2,77*[fluorescence artefact?]
Cc1nnc(Sc2c(-c3ccccc3)c3ccc(Cl)cc3[nH]c2=O)s1,4,66,0,/,/,-5
O=C(Cn1c(=O)oc2ccccc21)Nc1ccc(S(=O)(=O)N2CCCCC2)cc1,-2,125,63*[fluorescence artefact?],/,/,27
COc1ccc(C(=O)/C=C/Nc2ccc([N+](=O)[O-])cc2C)cc1OC,0,/,/,1,53*,/
O=c1[nH]c2cc3c(cc2cc1C(c1nnnn1C1CCCC1)N1CCSCC1)OCCO3 (stereo not given),-5,215*[fluorescence artefact?],20,0,63,10
Cc1ccc(OCC(=O)Nn2c(C)nc3ccccc3c2=O)c(C(C)C)c1,2,79,-5,11,-4,4
COc1ccc(Br)cc1C(=O)Nc1cccc(-c2nnc(-c3ccco3)o2)c1,66*,115,69*[fluorescence artefact?],/,/,53*[fluorescence artefact?]
CCn1c(SC(C)C(=O)O)nc2sc3c(c2c1=O)CCC3 (stereo not given),/,3,93*[fluorescence artefact?],-9,27,92*[fluorescence artefact?]
CCOc1[nH]c(/N=C/c2ccco2)c(C#N)c1C#N,-3,72,35,45,-3,60*
CCOc1ccc2c(c1)n([O-])c1c([n+]2=O)CCCC1,/,149,2,-12,-3,3
Cc1cc(S(=O)(=O)N(C)CCc2ccccc2)ccc1-n1cnnn1,2,124,5,-7,0,1
CCCc1nnc(SCC(=O)N2CCCCC2C)n1CC1CCCO1 (stereo not given),3,115,-4,/,/,-14
CS(=O)(=O)N(CC(=O)Nc1ccccc1Sc1ccccc1)c1cccc(Br)c1,0,/,/,11,3,/
CC1SC(c2ccc(Cl)cc2)NC1=O (stereo not given),0,97,-11,/,/,-9
O=c1[nH]c2ccc(Cl)cc2c(-c2ccccc2)c1N1CCOCC1,/,357*[fluorescence artefact?],18,10,-4,23
O=C1CCC(=O)N1c1cccc(-c2nc3ccccc3o2)c1,/,137,-4,18,-2,-3
CCc1nc(C)cn1S(=O)(=O)c1cc(C)c(OC)c(C)c1C,0,94,-5,80*,3,-2
Cc1ccc(C(=O)C[n+]2cc(-c3ccc(C)cc3)n3c2CCCCC3)cc1,5,/,/,54*,-6,/
CCN1CCN(CCCNC(=O)c2cc3c(=O)[nH]c4ccccc4c3s2)CC1,4,109,8,-2,-4,7
